Screening data (PubChem)
Only some compounds are listed: those with a hit (about 2.4% of all), similar ones and a draw of the others.
ERK AVP inh: vasopressin-driven ERK pathway inhibition. HEK293-V1b, vasopressin-stimulated pERK AlphaScreen. Potency, µM (doses to about 57.5 µM), for the others: at the top dose activity, negative = inhibition, hits mostly inhibitors. 0.99% of 72,000 active; further: potency means the concentration at half of the fitted maximal effect; on the % scale 0 is the no-effect control and ±100 the full control effect; nearly all actives have a fitted effect of over 55% in size
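Phosphorylated ERK1/2 detected via AlphaScreen bead proximity in lysates of V1b-expressing HEK293 cells given 25 nM vasopressin for 5 min after 30 min compound exposure (37 °C). AC50 from Hill equation; basal DMSO 0%, vasopressin 100%.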
BRCT inh green: BRCA1 BRCT-phosphoprotein interaction inhibition. P38398. BRCA1 BRCT-phosphopeptide binding, green fluorescence polarization. Potency, µM (titrated, usually from 76.9 µM), without a hit: at the highest dose activity change, negative = inhibition, most hits filed as inhibitors. 0.05% of 75,000 active;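 further: potency means the concentration at half of the fitted maximal effect; plate controls were peptide without protein for full effect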
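Compounds were incubated for 12 min at room temperature with a complex of 100 nM fluorescein-tagged pBACH1 decapeptide and 250 nM His-tagged BRCT protein. Buffer was phosphate pH 7.3 with EDTA, DTT and Tween 20. Disruption of binding lowers the polarization signal.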
ALOX15 inhib: blocks human 15-lipoxygenase activity; purified 15hLO-1, xylenol orange hydroperoxide absorbance; Potency, µM (titrated, usually from 57.1 µM), without a hit: at the highest dose activity change, negative = inhibition, hits mostly inhibitors; 1.4% of 74,000 active; AID 887; further: potency means the concentration at half of the fitted maximal effect; on the % scale 0 is the no-effect control and ±100 the full control effect; nearly all actives have a fitted effect of over 55% in size
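Hydroperoxide formed from arachidonic acid (50 uM) by purified human 15hLO-1 (40 nM) oxidizes ferrous iron, and the ferric-xylenol orange complex is read at 573 versus 405 nm. Compounds were preincubated 15 min; reaction ran 6 min at room temperature.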
Pol III holo inh: blocks replication by bacterial DNA polymerase III holoenzyme. reconstituted DNA polymerase III holoenzyme replication, biochemical. Potency, µM (highest dose often 57.1 µM), for inactives: top-dose activity change, negative = inhibition. 0.25% of 71,000 active. AID 603; further: potency means the concentration at half of the fitted maximal effect; on the % scale 0 is the no-effect control and ±100 the full control effect
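Reconstituted *E. coli* holoenzyme (0.35 nM Pol III, 1 nM beta, 154 nM SSB, 2 nM primase) was preincubated with compound for 15 min at RT. Synthesis on 1.4 nM ssM13Gori ran 35 min, then was stopped with PicoGreen/EDTA and read as dsDNA fluorescence.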
BRCT inh red: BRCT-phosphoprotein interaction inhibition (red fluorophore); BRCT-phosphopeptide binding, red fluorescence polarization; 0.03% of 75,000 active; Potency, µM (titrated, usually from 76.9 µM), for inactives: at the highest dose activity change, negative = inhibition, most hits filed as inhibitors; AID 892; further: on the % scale 0 is the no-effect control and ±100 the full control effect
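Rhodamine-labelled pBACH1 10-mer (100 nM) bound to BRCT domain (100 nM) at pH 7.3; compounds incubated 12 min room temperature, polarization read. Free peptide defines full inhibition; unlabelled decapeptide titrated as control.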
TsaE inh: inhibitors of E. coli YjeE (TsaE) | P0AF67 | purified YjeE enzyme, qHTS inhibition assay | Potency, µM | 0.05% of 71,000 active | AID 605
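Fluorescence polarization of a BODIPY Texas Red–ADP probe (2 uM) bound to purified YjeE (10 uM) was read after 15 min room-temperature incubation with compounds. Loss of polarization marks inhibitors; ADP serves as titrated control.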
The depositor's hits bear a star; i = inactive; ? = inconclusive; / = no result given; [ ] = another dose, or the depositor's remark. The call rests on the fitted dose curve; in most records, active means well fitted curve in the direction sought with a large enough effect; inconclusive means small, poorly fitted or top-dose-only effect, or another doubt; inactive means no such curve, though single readings can be large; an effect the other way counts as inactive or inconclusive.

SMILES	ERK AVP inh	BRCT inh green	ALOX15 inhib	Pol III holo inh	BRCT inh red	TsaE inh
COc1cccc(-c2nc(N3CCNCC3)c3ccccc3n2)c1	4%	0%	0%	-8%	-2%	i
CN(C)c1ccc2nc3c(C(=O)O)cc(=O)c(O)c-3oc2c1	-6%[11.5 µM]	-2%[15.4 µM]	-18%[11.4 µM]	3.2µM*	-2%[15.4 µM]	i
CC(C)CC(C(=O)Nc1oc(-c2ccco2)c(-c2ccco2)c1C#N)N1C(=O)c2ccccc2C1=O (centres undefined)	?	-1%	25µM*	1%	-10%	i
COc1ccc(N2Cc3cccc(C(=O)O)c3C2=O)cc1	/	-6%	-14%	16µM*	-7%	i
COc1ccc(OCCC(=O)OCC(=O)NCc2ccco2)cc1	-18%	-2%	13µM*	-6%	0%	i
COC(=O)COc1ccc(S(=O)(=O)NCCC2=CCCCC2)cc1C	15%	1%	6.3µM*	-5%	0%	i
O=C1C=CC2=C3c4cc(O)c(O)cc4C[C@]3(O)COC2=C1	-4%	-1%[3.08 µM]	-24%	/	-10%	/
CCCCCCC(=O)N1CCC(c2nc3c(nnn3Cc3ccccc3Cl)c(=O)[nH]2)CC1	?	0%	-21%	0%	-2%	i
O=C(OC1Cc2c(O)cc(O)cc2OC1c1cc(O)c(O)c(O)c1-c1c(C2Oc3cc(O)cc(O)c3CC2O)cc(O)c(O)c1O)c1cc(O)c(O)c(O)c1 (centres undefined)	-11%	-5%	?	/	-3%	/
C=CC(C)(C)c1[nH]c2ccccc2c1C1=C(O)C(=O)C(c2c[nH]c3c(CC=C(C)C)cccc23)=C(O)C1=O	?	-6%	?	1.3µM*	-6%	100µM*
NC(=O)SCC(=O)Nc1ccc(Cl)cc1	/	-2%	25µM*	/	-2%	/
Cc1ccc2[nH]c(=S)cc(C)c2c1	-13%	0%	3.2µM*	-4%	0%	i
O=C(CCCN1CCC(O)(c2cccc(C(F)(F)F)c2)CC1)c1ccc(F)cc1	17%	-3%	-1%	-6%	1%	i
CCCNC(=O)OC[C@@H]1O[C@H](CCO/N=C(\C)CCN2CCCc3nc(C)c(C)cc32)C=C[C@@H]1Oc1ccc(OC)cc1	18%[11.5 µM]	-3%[15.4 µM]	-2%[11.4 µM]	/	1%[15.4 µM]	/
Cn1c(NC(=O)c2ccccc2Br)cc(=O)n(C)c1=O	/	2.5µM*	25µM*	3%	?	i
COC(=O)c1[nH]c2ccc(C)cc2c1NC(=O)CN1CCc2cc(OC)c(OC)cc2C1	-23%	-1%	-2%	-5%	-1%	i
COc1nc(Nc2ccc(O)cc2)nc(OC(C(F)(F)F)C(F)(F)F)n1	2µM*	-3%	25µM*	2%	-3%	i
COc1ccc(-c2nnc3sc(-c4ccco4)nn23)cc1OC	21%	-2%	13µM*	-2%	1%	i
CN(Cc1ccco1)c1nc(-c2cccc(C#N)c2)nc2ccccc12	21%	3%	-8%	10%	-2%	i
CCCn1c(NC(=O)C2CCN(S(=O)(=O)c3cccs3)CC2)nc2ccccc21	13µM*	1%	12%	10%	1%	i
[O-][N+]1(CC[N+]2([O-])CCCCC2)CCCCC1	-21%[11.5 µM]	-2%[15.4 µM]	9%[11.4 µM]	-3%[11.4 µM]	0%[15.4 µM]	i
NCCOc1ccccc1-c1ccccc1	?	0%	25%	0%	1%	i
O=C1C2C3CCCC3=C3CCCC3C2C(=O)N1c1ccc(Cl)cc1 (centres undefined)	-28%	-8%	?	-8%	-6%	i
c1ccc(CN2COc3c(ccc4c5c(ccc34)CN(Cc3ccccc3)CO5)C2)cc1	-6%[11.5 µM]	-2%[15.4 µM]	2%[11.4 µM]	-10%[11.4 µM]	2%[15.4 µM]	i
O=P(O)(CCP(=O)(O)c1ccccc1)c1ccccc1	22%[11.5 µM]	-2%[15.4 µM]	6%[11.4 µM]	-6%[11.4 µM]	1%[15.4 µM]	i
SMILES	ERK AVP inh	BRCT inh green	ALOX15 inhib	Pol III holo inh	BRCT inh red	TsaE inh
OC1(c2cccc(C(F)(F)F)c2)CCN(c2ncnc3c2[nH]c2ccc(F)cc23)CC1	25µM*	-1%	-21%	-2%	0%	i
O=C(c1cc2c(s1)-c1ccccc1OC2)N1CCN(c2ccccn2)CC1	25µM*	-2%	-5%	5%	0%	i
CCOc1cccc(OCCCCn2ccnc2)c1	-13%	-1%	11%	0%	1%	i
O=C(Cn1cc2c(n1)CCCC2)N1CCCc2ccccc21	-15%	-1%	25µM*	-3%	-3%	i
O=C(NCc1ccccc1)c1ccc(-c2ccccc2F)o1	16µM*	-4%	-17%	2%	-1%	i
O=C1C2C3CCCC3=C3CCCC3C2C(=O)N1c1cccc(Cl)c1 (centres undefined)	3%	-3%	10µM*	-4%	-2%	i
CCCC(=O)N(c1ccc2oc(=O)sc2c1)S(=O)(=O)c1ccccc1	-27%	-1%	25µM*	-4%	0%	i
Cc1nn(-c2ccccc2)c2nc(-c3ccncc3)cc(C(=O)NCc3ccco3)c12	-15%	-2%	25µM*	-16%	0%	i
CS(=O)(=O)Nc1cccc(-c2ccc3ncnc(N4CCOCC4)c3c2)c1	?	1%	20%	-1%	-2%	i
CCN(CCO)C[C@H]1CCC[C@H]2CCCC[C@@H]21	13%[11.5 µM]	1%[15.4 µM]	-6%[11.4 µM]	-13%[11.4 µM]	2%[15.4 µM]	i
CCc1ccc2c(c1)N(C[C@H](C)CN(C)C)c1ccccc1S2	11%[11.5 µM]	-2%[15.4 µM]	-5%[11.4 µM]	-11%[11.4 µM]	-1%[15.4 µM]	i
CCOc1ccccc1C(=O)N1CCCCC1C (centres undefined)	-6%	-1%	0%	0%	-1%	i
CCC(c1nnnn1C1CCCCC1)N(Cc1ccco1)Cc1cc2ccc(OC)cc2[nH]c1=O (centres undefined)	-4%	2%	-17%	-1%	-2%	i
O=C(OCc1nnc(-c2ccc(Cl)cc2)o1)c1ccc(=O)n(Cc2ccccc2)n1	-12%	5%	20µM*	-2%	3%	i
